# Measurements reported in PubChem BioAssay (Tox21).
# Unmarked numbers belong to inactive results. Inconclusive results are not listed. Entries that show only a call come without a potency. The source made the active and inactive calls. Unless noted, the call rests on the fitted dose curve; in most records, active means well fitted curve in the direction sought with a large enough effect in the repeat runs; inconclusive means weak or mixed curves; inactive means no such curve, though single readings can be large; an effect the other way counts as inactive or inconclusive.
# Tests used:
# [1] = qHTS assay for small molecule agonists of the p53 signaling pathway (AID 651631; calls by dose curve; further: nearly all actives have a fitted effect of over 15% in size)
# Outline: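 Quantitative high-throughput format: 4,000 p53RE-bla HCT-116 cells/well, 5 h pre-incubation, 16 h compound exposure at 37 °C, 2 h room-temperature substrate step, fluorescence intensity measured.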
# [2] = qHTS assay for small molecules that induce genotoxicity in human embryonic kidney cells expressing luciferase-tagged ATAD5 (AID 651632); further: nearly all actives have a fitted effect of over 15% in size
# Outline: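 Concentration-response screen for ATAD5 upregulation in HEK293T luciferase reporter cells; 16 hr treatment at 37C, then luminescence after 30 min with Amplite at room temperature.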
# [3] = qHTS assay for small molecule agonists of the p53 signaling pathway - cell viability (AID 651633; calls by dose curve;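 further: p53RE-bla HCT reporter cells with a stable beta-lactamase p53 reporter; series mostly up to about 83 µM; nearly all actives have a fitted effect of over 30% in size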)
# Outline: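 p53RE-bla cells, seeded at 4,000 per well and rested 5 h at 37 C/5% CO2, received compounds in DMSO for 16 h at 37 C. CellTiter-Glo was then added, and luminescence was read after 30 min at room temperature to gauge cytotoxicity.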
# [4] = qHTS assay for small molecules that induce genotoxicity in human embryonic kidney cells expressing luciferase-tagged ATAD5 - cell viability (AID 651634; calls by dose curve; further: nearly all actives have a fitted effect of over 25% in size)
# Outline: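 15.5 hr compound or vehicle exposure of HEK293T cells expressing luciferase-tagged ATAD5 at 37C; live-cell protease activity is read by fluorescence after 30 min of CellTiter-Fluor.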
# [5] = qHTS assay for small molecule disruptors of the mitochondrial membrane potential - cell viability (AID 720634; calls by dose curve;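 further: human HepG2 liver cancer cells; series mostly up to about 83 µM; nearly all actives have a fitted effect of over 20% in size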)
# Outline: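 In this qHTS format, HepG2 cells plated overnight were pinned with compound, incubated 1 hr, and assayed for ATP luminescence with CellTiter-Glo after m-MPI dye addition.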
# [6] = qHTS assay for small molecule disruptors of the mitochondrial membrane potential (AID 720635)
# Outline: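 HepG2 cells (2,000/well) attached overnight at 37C, then took compound for 1 hr at 37C, 5% CO2. Mito-MPS dye was added for 30 min; fluorescence was read at 490/535 nm (monomers) and 540/590 nm (aggregates).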
# [7] = qHTS assay to test for compound auto fluorescence at 590 nm (red) in HepG2 cells (AID 720674)
# Outline: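 Intrinsic compound fluorescence in the red window (Ex/Em 540/590 nm) is measured in attached HepG2 cells exposed for 1 hr, DMSO vehicle as baseline, benchmarked to Rose Bengal sodium.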
# [8] = qHTS assay to test for compound auto fluorescence at 535 nm (green) in HepG2 cells (AID 720675)
# [9] = qHTS assay to test for compound auto fluorescence at 590 nm (red) in HEK293 cells (AID 720679)
# Outline: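 Intensity at 540nm excitation and 590nm emission is reported as Rose Bengal sodium-equivalent autofluorescence. Measurements followed overnight exposure (37C, 5% CO2) of HEK293 cells, 2,000 per well, to 23 nL compound.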
# [10] = qHTS assay to test for compound auto fluorescence at 460 nm (blue) in HEK293 cell free culture (AID 720681)
# Outline: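 Test compounds were pinned into cell-free culture medium (DMEM with 10% FBS) and fluorescence was read directly at Ex/Em 405/460 nm. Signals were expressed as fluorescence equivalents of triamterene, with DMSO vehicle as control.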
# [11] = qHTS assay to test for compound auto fluorescence at 535 nm (green) in HEK293 cell free culture (AID 720682)
# Outline: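 Measurement is a direct plate read of green fluorescence (485 nm in, 535 nm out) after compound addition to serum-supplemented DMEM lacking cells, with fluorescein used to express intensities.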
# [12] = qHTS assay to test for compound auto fluorescence at 590 nm (red) in HEK293 cell free culture (AID 720683)
# Outline: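 Tox21 10K library compounds were pinned into cell-free DMEM with 10% FBS and fluorescence was read at excitation 540 nm. Activity is expressed as Rose Bengal sodium equivalency.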
# [13] = qHTS assay to test for compound auto fluorescence at 590 nm (red) in HepG2 cell free culture (AID 720684)
# Outline: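 Readout: intrinsic compound fluorescence at 590 nm emission after 540 nm excitation, scaled to Rose Bengal sodium. Matrix was cell-free MEM with 10% FBS; DMSO vehicle wells served as control.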
# [14] = qHTS assay to test for compound auto fluorescence at 460 nm (blue) in HepG2 cell free culture (AID 720685)
# Outline: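 Cell-free plates of MEM plus 10% FBS received 23 nL compound or DMSO vehicle; blue-channel (405/460 nm) intensity scored against triamterene as reference fluorophore.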
# [15] = qHTS assay to test for compound auto fluorescence at 535 nm (green) in HepG2 cell free culture (AID 720686)
# [16] = qHTS assay to test for compound auto fluorescence at 460 nm (blue) in HepG2 cells (AID 720687)
# Outline: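 Cells (2,000/well in MEM with 10% FBS) attached overnight at 37 C, then were exposed to compound or DMSO for 1 hr at 37 C, 5% CO2. Fluorescence read at Ex/Em 405/460 nm, expressed as triamterene-equivalent signal.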
# [17] = qHTS assay to test for compound auto fluorescence at 460 nm (blue) in HEK293 cells (AID 720678)
# Outline: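 HEK293, 2,000 cells/well, 10% dialyzed FBS; attach 4-5 hr 37C; pin compound or DMSO; o/n 37C/5% CO2; fluorescence 405/460 nm; triamterene-equivalent units.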
# [18] = qHTS assay to test for compound auto fluorescence at 535 nm (green) in HEK293 cells (AID 720680)
# [19] = biological target: Glucocorticoid receptor (Homo sapiens) (UniProt P04150); experiment: qHTS assay to identify small molecule agonists of the glucocorticoid receptor (GR) signaling pathway (AID 720691; active means well fitted activation curve with a large enough effect in the signal ratio in the repeat runs, not every such curve was filed as active; the % refers to the signal ratio; further: potency means the concentration at half of the fitted maximal effect)
# Outline: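 Measures GR pathway activation through a GRE-beta-lactamase reporter stably integrated in HeLa cells, with 18 h compound treatment at 37 C and fluorescence detection using a FRET substrate.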
# [20] = biological target: Glucocorticoid receptor (Homo sapiens) (UniProt P04150); experiment: qHTS assay to identify small molecule antagonists of the glucocorticoid receptor (GR) signaling pathway (AID 720692; active means well fitted inhibition curve with a large enough effect in the signal ratio in the repeat runs, not every such curve was filed as active; the % refers to the signal ratio)
# Outline: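 Tox21 10K library screened in concentration-response for blockade of dexamethasone (5 nM final)-induced GRE-bla reporter activity in HeLa cells; 18 h treatment, fluorescence read.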
# Chain of Glucocorticoid receptor (Homo sapiens) (P04150 whole entry, looked up): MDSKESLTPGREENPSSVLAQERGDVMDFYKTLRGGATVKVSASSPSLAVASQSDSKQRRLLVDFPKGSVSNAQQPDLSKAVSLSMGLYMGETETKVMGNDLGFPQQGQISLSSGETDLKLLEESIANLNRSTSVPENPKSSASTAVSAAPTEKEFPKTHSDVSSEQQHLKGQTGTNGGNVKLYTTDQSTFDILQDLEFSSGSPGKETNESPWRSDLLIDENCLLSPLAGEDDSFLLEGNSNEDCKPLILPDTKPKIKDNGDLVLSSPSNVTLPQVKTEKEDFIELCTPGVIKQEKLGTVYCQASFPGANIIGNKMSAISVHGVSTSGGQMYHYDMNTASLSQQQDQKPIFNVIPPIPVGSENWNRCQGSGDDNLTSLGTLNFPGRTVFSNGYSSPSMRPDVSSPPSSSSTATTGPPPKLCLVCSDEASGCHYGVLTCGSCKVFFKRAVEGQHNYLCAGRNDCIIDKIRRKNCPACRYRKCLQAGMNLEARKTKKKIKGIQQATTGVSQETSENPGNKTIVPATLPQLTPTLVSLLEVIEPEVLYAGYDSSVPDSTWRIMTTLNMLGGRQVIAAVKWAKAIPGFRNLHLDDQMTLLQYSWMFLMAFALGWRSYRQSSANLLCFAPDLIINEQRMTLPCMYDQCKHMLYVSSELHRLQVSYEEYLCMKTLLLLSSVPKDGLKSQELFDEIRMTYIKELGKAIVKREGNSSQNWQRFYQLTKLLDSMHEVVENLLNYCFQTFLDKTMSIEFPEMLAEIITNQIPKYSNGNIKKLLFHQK
SMILES,Potency [1],Potency [2],Potency [3],Potency [4],outcome [5],Potency [6],outcome [7],outcome [8],outcome [9],outcome [10],outcome [11],outcome [12],outcome [13],outcome [14],outcome [15],outcome [16],outcome [17],outcome [18],Potency [19],Potency [20]
CN1[C@@H]2CC[C@H]1CC(OC(=O)C(O)c1ccccc1)C2 (stereo not given in full),inactive,inactive,inactive,inactive,inactive,inactive,inactive,inactive,inactive,inactive,inactive,inactive,inactive,inactive,inactive,inactive,–,–,–,–
CCCO[Si](OCCC)(OCCC)OCCC,inactive,inactive,inactive,inactive,inactive,inactive,inactive,inactive,inactive,inactive,inactive,inactive,–,inactive,inactive,inactive,inactive,inactive,inactive,inactive
CCN1CCOCC1,inactive,inactive,inactive,inactive,inactive,inactive,inactive,inactive,inactive,inactive,–,inactive,inactive,inactive,inactive,inactive,inactive,inactive,–,–
CN(C)C(=O)Oc1ccc[n+](C)c1,inactive,inactive,inactive,inactive,inactive,inactive,inactive,inactive,inactive,inactive,inactive,inactive,inactive,inactive,inactive,inactive,inactive,inactive,26.8 µM (active),inactive
CC(C)C(=O)OC(=O)C(C)C,inactive,inactive,inactive,inactive,inactive,inactive,inactive,inactive,inactive,inactive,inactive,inactive,inactive,inactive,inactive,inactive,inactive,inactive,inactive,inactive
C=C(C)C(=O)OCC1CCCO1 (stereo not given),inactive,inactive,inactive,inactive,inactive,inactive,inactive,inactive,inactive,inactive,–,inactive,inactive,inactive,inactive,inactive,inactive,inactive,inactive,inactive
CC(C)(CCC(=O)O)C(=O)O,inactive,inactive,inactive,inactive,inactive,inactive,inactive,inactive,inactive,inactive,inactive,inactive,inactive,inactive,inactive,inactive,inactive,inactive,inactive,inactive
CC(C#N)(CCC(=O)O)N=NC(C)(C#N)CCC(=O)O (stereo not given),inactive,inactive,inactive,inactive,inactive,inactive,inactive,inactive,inactive,–,inactive,inactive,inactive,inactive,inactive,inactive,inactive,inactive,inactive,inactive
O=C1CCCCCCCCCCCCCCO1,inactive,inactive,inactive,inactive,inactive,inactive,inactive,inactive,inactive,inactive,inactive,inactive,inactive,inactive,inactive,inactive,–,inactive,inactive,inactive
CC(C)(C#N)Nc1nc(Cl)nc(NC2CC2)n1,inactive,inactive,inactive,inactive,inactive,inactive,inactive,–,inactive,inactive,inactive,inactive,inactive,inactive,inactive,inactive,inactive,inactive,inactive,–
CCN(C=O)CC,inactive,inactive,inactive,inactive,inactive,inactive,inactive,–,inactive,inactive,inactive,inactive,inactive,inactive,inactive,inactive,inactive,–,inactive,inactive
CCNS(=O)(=O)c1ccc(C)cc1,inactive,inactive,inactive,inactive,inactive,inactive,inactive,inactive,inactive,inactive,–,inactive,–,inactive,inactive,inactive,–,inactive,inactive,–
CC(C)NNC(=O)c1ccncc1,inactive,inactive,inactive,inactive,inactive,inactive,inactive,inactive,inactive,inactive,–,inactive,inactive,inactive,inactive,inactive,inactive,inactive,inactive,inactive
